High-throughput results from PubChem.
Only some compounds are listed: those with a hit (about 19% of all), similar ones and a draw of the others.
TDP1 cell CPT = qHTS for Inhibitors of human tyrosyl-DNA phosphodiesterase 1 (TDP1): qHTS in cells in presence of CPT; chicken DT40 Tdp1-/-;hTDP1 cells + 20 nM CPT, ATP luminescence, 48 h; Potency, µM (series often up to 46.2 µM), without a hit: at the highest dose activity change, negative = growth inhibition, most hits filed as inhibitors; actives 12% (n = 420,000); AID 686979, 2013; note: nearly all actives have a fitted effect of over 55% in size
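Chicken DT40 Tdp1-/- cells complemented with human TDP1, 400 cells/well, exposed to compounds plus 20 nM camptothecin for at least 48 h at 37 C; viability read as ATP content by CellTiter-Glo luminescence.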
TDP1 cell noCPT = qHTS for Inhibitors of human tyrosyl-DNA phosphodiesterase 1 (TDP1): qHTS in cells in absence of CPT; DT40 Tdp1-/- hTDP1 cells, no CPT, ATP luminescence, 48 h; Potency, µM (highest dose often 46.2 µM), inactives show top-dose activity change, negative = growth inhibition, actives largely listed as inhibitors; actives 15% (n = 420,000); note: nearly all actives have a fitted effect of over 55% in size
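Compound effects on proliferation are scored in DT40 Tdp1-/-;hTDP1 cells in the absence of CPT. ATP levels (CellTiter-Glo luminescence) are recorded after a ≥48 hr, 37 °C incubation.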
Gal4-VP16 FLuc = VP16 counterscreen qHTS for inhibitors of ROR gamma transcriptional activity | Potency, µM (highest dose often 53.6 µM), for inactives: at the highest dose activity, negative = inhibition, usual class: inhibitors | Drosophila S2 Gal4-VP16 UAS-luciferase, luminescence, 20 h | actives 3.5% (n = 310,000);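 note: Gal4-VP16 expression switched on by copper sulfate through the metallothionein promoter; nearly all actives have a fitted effect of over 50% in size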
TDP1 inh = qHTS Assay for Inhibitors of Tyrosyl-DNA Phosphodiesterase (TDP1); Tyrosyl-DNA phosphodiesterase 1 (Homo sapiens), Q9NUW8; recombinant TDP1, AlphaScreen DNA substrate cleavage; Potency, µM (series often up to 130 µM), inactives show at the highest dose activity change, negative = inhibition, most hits filed as inhibitors; actives 0.28% (n = 350,000); AID 485290, 2010; note: nearly all actives have a fitted effect of over 40% in size
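Signal: AlphaScreen proximity between streptavidin donor and anti-FITC acceptor beads on intact substrate. Reaction: Tdp1 1 nM, substrate 15 nM final, 5 min RT after 15 min compound preincubation.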
RORgamma inh = qHTS for inhibitors of ROR gamma transcriptional activity. Nuclear receptor ROR-gamma (Mus musculus), P51450. Drosophila S2 Gal4-RORgamma UAS-luciferase reporter, 20 h. Potency, µM (titrated, usually from 53.6 µM), for inactives: at the top dose activity change, negative = inhibition, most hits filed as inhibitors. actives 5.4% (n = 310,000). AID 2551, 2010; note: nearly all actives have a fitted effect of over 60% in size
Target sequence (P51450 whole entry, looked up, the tested form may be a part): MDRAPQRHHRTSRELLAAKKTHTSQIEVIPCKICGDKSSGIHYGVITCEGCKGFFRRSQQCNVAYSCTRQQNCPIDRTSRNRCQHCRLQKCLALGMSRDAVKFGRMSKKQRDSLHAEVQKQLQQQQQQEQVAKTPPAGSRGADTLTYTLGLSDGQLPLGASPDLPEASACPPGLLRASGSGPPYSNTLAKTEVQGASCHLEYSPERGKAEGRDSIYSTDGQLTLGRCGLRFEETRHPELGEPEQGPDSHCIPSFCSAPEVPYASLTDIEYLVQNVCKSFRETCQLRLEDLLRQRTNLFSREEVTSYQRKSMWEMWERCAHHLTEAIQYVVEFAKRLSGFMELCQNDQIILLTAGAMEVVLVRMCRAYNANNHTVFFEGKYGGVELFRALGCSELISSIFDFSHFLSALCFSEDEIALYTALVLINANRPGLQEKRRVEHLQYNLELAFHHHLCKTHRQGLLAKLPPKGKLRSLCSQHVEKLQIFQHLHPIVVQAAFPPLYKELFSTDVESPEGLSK
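Luminescence from a UAS-regulated Photinus luciferase reporter in stably transfected Drosophila Schneider cells is measured; decreased signal marks ROR gamma inhibition. Fusion expression is induced by 700 uM copper sulfate for 20 hr.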
* hit, by the source's call; [ ] = remark or other dose. Calls come from the whole dose curve; as a rule, active = well fitted curve in the direction sought with a large enough effect; inconclusive = small, poorly fitted or top-dose-only effect, or another doubt; inactive = no such curve, though single readings can be large; an effect the other way counts as inactive or inconclusive. % is set by controls: 0 for no effect and ±100 for the full control effect; potency is the fitted concentration of half-maximal effect.

`O=C1C[C@@H](c2ccc(O)cc2)Oc2cc(O)cc(O)c21` gave TDP1 cell CPT 2%, TDP1 cell noCPT -19%, Gal4-VP16 FLuc 3%, TDP1 inh 0% and RORgamma inh -14%.
For O=c1[nH]c2ccccc2n1C1CCN(C(c2cc3ccccc3o2)c2nnnn2Cc2ccccc2)CC1 (centres undefined) the results were TDP1 cell CPT 10µM* and TDP1 cell noCPT 9.2µM*.
CC(C)=CCOc1c2occc2cc2ccc(=O)oc12 was read as TDP1 cell CPT -18%, TDP1 cell noCPT -1%, Gal4-VP16 FLuc 1%, TDP1 inh -7%[56.1 µM] and RORgamma inh -15%.
Screening O=C(Nc1ccc(F)c([N+](=O)[O-])c1)c1cccn(Cc2ccccc2)c1=O returned TDP1 cell CPT -25%, TDP1 cell noCPT inconclusive and TDP1 inh -5%.
Screening CCC(C)NC(=O)c1c(N)n(CC2CCCO2)c2nc3ccccc3nc12 (centres undefined) returned TDP1 cell CPT -14%, TDP1 cell noCPT -29%, Gal4-VP16 FLuc -15%, TDP1 inh 0% and RORgamma inh 13%[10 µM].
O=C(CCCC1=NS(=O)(=O)c2ccccc2N1)N1CCC2(CC1)OCCO2 was read as TDP1 cell CPT -19%, TDP1 cell noCPT -8%, Gal4-VP16 FLuc 4%, TDP1 inh 4% and RORgamma inh 4%.
Screening Cc1cc(-c2ccccc2)cc(C)[n+]1Cc1ccccc1 returned TDP1 cell CPT 1.5µM*, TDP1 cell noCPT 1.6µM* and TDP1 inh -2%.
For CC(C)(C)OOC(C)(C)C the results were Gal4-VP16 FLuc 8%, TDP1 inh 16% and RORgamma inh 17%.
Screening COc1cc(OC)c(OC)cc1CNC(C)C(O)c1ccccc1 (centres undefined) returned TDP1 cell CPT -15%, TDP1 cell noCPT -7%, Gal4-VP16 FLuc 1%, TDP1 inh 4% and RORgamma inh 5%.
`COc1cc(/C=C/c2nc3ccccc3c(=O)n2-c2cccc(O)c2)ccc1O` gave TDP1 cell CPT inconclusive, TDP1 cell noCPT 18µM*, Gal4-VP16 FLuc -3%, TDP1 inh inconclusive and RORgamma inh -5%.
Screening COC(=O)C1=C(c2ccccc2OCc2ccccc2)C[C@@H]2CC[C@H]1N2C(=O)NC1CCN(Cc2ccccc2)CC1 returned TDP1 cell CPT inconclusive, TDP1 cell noCPT 23µM* and TDP1 inh 4%.
`CCC(CC)N1CCN(Cc2nc3ccccc3c(=O)n2-c2ccc(F)cc2)CC1` gave TDP1 cell CPT 4%, TDP1 cell noCPT 6%, Gal4-VP16 FLuc 7% and RORgamma inh -35%[1.91 µM].
`S=C=Nc1ccccn1` gave TDP1 cell CPT -24%, TDP1 cell noCPT inconclusive, Gal4-VP16 FLuc inconclusive, TDP1 inh 5% and RORgamma inh 5µM*.
Screening C[C@H]1O[C@@H](OC2CC[C@]3(C=O)[C@H]4CC[C@]5(C)[C@@H](C6=CC(=O)OC6)CC[C@]5(O)[C@@H]4CC[C@]3(O)C2)CC2OC(C)(C)OC21 (some centres undefined) returned TDP1 cell CPT 1.8µM*, TDP1 cell noCPT 1µM*, Gal4-VP16 FLuc -1% and RORgamma inh 16µM*.
For CCc1c(C)nc(N)nc1N1N=C1SC the results were TDP1 cell CPT -1%, TDP1 cell noCPT -14%, Gal4-VP16 FLuc -5%, TDP1 inh -1% and RORgamma inh 0%.
Screening CCC(C)n1c(O)c(/C=N/NC(=O)c2ccncc2)c(=O)[nH]c1=S (centres undefined) returned TDP1 cell CPT 2%, TDP1 cell noCPT -16%, Gal4-VP16 FLuc inconclusive, TDP1 inh 8% and RORgamma inh inconclusive.
`Cc1ccc(NC(=O)NCc2ccc3c(c2)CCN3C(=O)c2ccccc2)c(Cl)c1` gave TDP1 cell CPT inconclusive, TDP1 cell noCPT 23µM* and TDP1 inh 4%.
CCC(C)C1NC(=O)C(C(C)=O)=C1O (centres undefined) was read as TDP1 cell CPT 16µM*, TDP1 cell noCPT inconclusive, Gal4-VP16 FLuc inconclusive and RORgamma inh -10%.
For CCc1ccc(Nc2nc3c(S(=O)(=O)c4ccc(C)cc4)nnn3c3ccsc23)cc1 the results were TDP1 cell CPT 3.7µM*, TDP1 cell noCPT 3.7µM* and TDP1 inh 3%.
Screening COc1ccc(N=Cc2c(O)n(Cc3ccccc3)c(=S)[nH]c2=O)c(OC)c1 returned TDP1 cell CPT -14%, TDP1 cell noCPT inconclusive, Gal4-VP16 FLuc 7%, TDP1 inh 0% and RORgamma inh -3%.
For COc1cccc(C2SCC(=O)Nc3c2c(C)nn3-c2ccc(C)c(Cl)c2)c1OC (centres undefined) the results were TDP1 cell CPT 21µM*, TDP1 cell noCPT 21µM* and TDP1 inh 9%.
O=[N+]([O-])c1ccc(Cl)c(Cl)c1Cl was read as TDP1 cell CPT 3%, TDP1 cell noCPT -3%, Gal4-VP16 FLuc -17%, TDP1 inh 1% and RORgamma inh 18%.
`CNCC(=O)c1ccc(O)c(O)c1` gave TDP1 cell CPT -27% and TDP1 cell noCPT -5%.
For COc1cccc(N2CCN(c3c4c(nc5nncn35)CCC4)CC2)c1 the results were TDP1 cell CPT 23µM*, TDP1 cell noCPT 8.2µM* and TDP1 inh 7%.
Screening Cc1ccc(-c2nc3ccccc3c(=O)n2-c2nccs2)cc1 returned TDP1 cell CPT -23%, TDP1 cell noCPT -30%, Gal4-VP16 FLuc 11µM*, TDP1 inh 6% and RORgamma inh 5.6µM*.
Screening O=C1NC(=S)N(c2ccccc2F)C(=O)/C1=C\c1cccs1 returned TDP1 cell CPT 21µM*, TDP1 cell noCPT inconclusive, Gal4-VP16 FLuc -88%, TDP1 inh -6% and RORgamma inh -12%[10 µM].
